Hits are enriched below; roughly 21% of the tested compounds scored in any of these assays.
NS1 inh – influenza NS1 inhibition; Potency, µM (series often up to 46.1 µM), for inactives: at the top dose activity, positive = more growth; 270,000 tested, 0.4% active; AID 2326; also: potency is read from the fitted curve at half-maximal effect; actives are rising curves; nearly all actives have a fitted effect of over 50% in size
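Read-out: OD600 growth recovery of NS1-expressing budding yeast. Cells grown overnight at 30C in -URA glucose medium, washed, resuspended and diluted 1:100 in 2% galactose assay medium, pH 6.0. Same strain lacking NS1 served as positive control.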
Pf growth 96h – P. falciparum growth inhibition at 96 hour, primary screen for plastid delayed-death inhibitors; P. falciparum luciferase reporter growth, 96 h; Potency, µM (series often up to 28.7 µM), for inactives: top-dose activity change, negative = inhibition, actives largely listed as inhibitors; 320,000 tested, 6.9% active; AID 504834; active = well fitted inhibition curve with a large enough effect; inconclusive = small, poorly fitted or top-dose-only effect, or another doubt; inactive = no such curve, though single readings can be large or run the other way; also: potency is read from the fitted curve at half-maximal effect; % is scaled to controls: 0 for no effect and ±100 for the full control effect
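Compounds incubated with erythrocytes infected by luciferase-expressing P. falciparum (2% hematocrit, 0.05% parasitemia final) for 96 hours, 37 C in 5% CO2. Growth inhibition scored as decreased luciferase luminescence.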
Shiga inhibitor – blocks Shiga toxin action in Vero cells. 290,000 tested, 9.2% active. inhibition, % at 38.7 µM. Vero cells, Shiga toxin protein synthesis inhibition reporter; in the data active = inhibition mostly above about 28%, no sharp cut-off; inactive = mostly below about 43%; also: 0% is about no effect
SARS PLpro yeast – SARS-CoV PLP inhibition in yeast | S. cerevisiae expressing SARS-CoV PLpro, growth rescue | Potency, µM (top dose mostly 32.9 µM), for inactives: top-dose activity, positive = growth rescue, actives largely listed as activators | 330,000 tested, 0.19% active | AID 485353; also: potency is read from the fitted curve at half-maximal effect; 0% is about no effect; nearly all actives have a fitted effect of over 55% in size
Pf growth 48h – P. falciparum growth inhibition at 48 hours (one generation); P. falciparum luciferase growth in erythrocytes, 48 h; 310,000 tested, 5.9% active; Potency, µM (doses to about 28.7 µM), for the others: at the top dose activity change, negative = inhibition, actives largely listed as inhibitors; active = well fitted inhibition curve with a large enough effect; inconclusive = small, poorly fitted or top-dose-only effect, or another doubt; inactive = no such curve, though single readings can be large or run the other way; also: potency is read from the fitted curve at half-maximal effect; % is scaled to controls: 0 for no effect and ±100 for the full control effect
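First compound was added to culture medium, then infected red cells at 0.1% parasitemia and 2% hematocrit (final). After incubation at 37 C under 5% CO2, luciferase detection reagent was dispensed and light output recorded.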
Cycloheximide cs – counter-screen hit for Shiga toxin inhibitors, cycloheximide | cell reporter, cycloheximide protein synthesis inhibition counterscreen | max response, % | 300,000 tested, 12% active | AID 2314; in the data active = max response mostly above about 13%, no sharp cut-off; inactive = mostly below about 14%; also: read at 38.3 µM for the half of the compounds with a filed dose; 0% is about no effect
The depositor's hits bear a star; u = inconclusive; x = not tested or not shown; ! = repeats disagree. Unless noted, calls follow the shape of the full dose curve.

SMILES	NS1 inh	Pf growth 96h	Shiga inhibitor	SARS PLpro yeast	Pf growth 48h	Cycloheximide cs
Cc1ccc2c(COC(=O)c3ccccc3F)cc(=O)oc2c1	-2.7%	222.6%	128.0*	-13.0%	243.2%	26.7*
CN(C)c1ccc(/C=C2/SC(=O)N(CCN=C3NS(=O)(=O)c4ccccc43)C2=O)cc1	-1.6%	-2.7%	63.0*	-6.2%	-4.8%	28.9*
O=S(=O)(c1ccc(F)cc1)c1nc(-c2ccco2)oc1Nc1ccccc1	12.7%	u	113.7*	-0.6%	18.0%	49.9*
CC12CCC(C(=O)NC(c3ccccc3)c3ccccc3)(OC1=O)C2(C)C (stereo not given)	-1.6%	13.1µM*	-7.9	4.0%	x	-1.9
Cc1cccc(OCc2nnc(SC(C)C(=O)Nc3ccc(N4CCOCC4)cc3)o2)c1 (stereo not given)	x	x	x	0.5%	x	x
COc1ccccc1OCCNS(=O)(=O)c1ccc2oc3ccccc3c2c1	-2.1%	10.4µM*	0.8	-21.0%	-18.4%	-0.8
COc1ccnc(CS(=O)c2nc3cc(C(O)(F)F)ccc3[nH]2)c1OC (stereo not given)	1.6%	14.9%	7.4	-5.2%	6.9%	6.2
N/C(=N\OC(=O)COc1ccc([N+](=O)[O-])cc1)c1cccnc1	x	-29.2%	14.7	0.9%	1.1%	-1.7
O=S(=O)(c1ccccc1)c1nc(-c2ccco2)oc1N1CCCCC1	-5.2%	u	-4.4	-0.7%	u	-4.5
Fc1ccc(COc2ccc3ccccc3c2CNc2nn[nH]n2)cc1	-3.5%	86.3%	15.7	0.6%	u	8.4
COc1cccc(C(=O)Nc2ncc3c(n2)CC(C)CC3=O)c1 (stereo not given)	-4.8%	6.2%	71.2*	-5.8%	12.9%	39.7*
COc1ccc(-c2cc(-c3ccccc3)c(C#N)c(=S)[nH]2)cc1	3.5%	0.8%	-10.9	6.4%	12.7%	-4.2
CCCCCCCC(O)CC(CC1CCCCC1)C(=O)NN (stereo not given)	-0.4%	u	-7.5	-13.3%	u	-0.5
CC(C)CNC(=O)[C@H]1N2C(=O)c3ccccc3C2SC1(C)C (stereo not given in full)	4.6%	-1.4%	-7.8	1.6%	x	-4.2
CSc1nncc(-c2ccc(F)c(F)c2)n1	-5.5%	u	29.1	2.3%	u	5.0
CCCc1ncc(C(=O)c2ccc(OC)cc2)n1C	-0.6%	-3.7%	41.6*	-2.4%	43.9%	17.4
COc1ccc(-n2nc3c(c2NC(=O)c2cc4ccccc4oc2=O)CS(=O)(=O)C3)cc1	6.31µM*	x	x	x	x	x
CCCOC1(NC(=O)c2ccccc2)C(C)=CC(=O)C=C1C	-2.3%	3.29µM*	-5.4	-1.3%	15.1%	-1.8
C/C=C(\C)C(=O)NCCN1C2=NC[C@H](Cc3ccc(O)cc3)N2C[C@H]1Cc1ccc(O)cc1	0.0%	u	11.8	-2.9%	u	0.2
COc1ccc(S(=O)(=O)Nc2ccccc2N2CCOCC2)cc1[N+](=O)[O-]	-5.3%	9.3%	-6.6	-4.3%	13.1µM*	-1.1
CC12CCC(C(=O)Nc3nc4ccccc4s3)(OC1=O)C2(C)C (stereo not given)	0.4%	-0.5%	85.4*	-0.1%	57.0%	28.8*
CCCS(=O)(=O)N1CCC(C(=O)NCCCOC(C)C)CC1	2.2%	9.28µM*	-20.9	-12.7%	3.1%	4.0
COc1ccc(-c2csc(C3=C(O)CN(C(C)C)C3=N)n2)cc1OC	0.8%	u	39.2	-1.7%	10.4µM*	15.4
O=C1Nc2ccccc2/C1=C/c1cnc[nH]1	-73.1%	u	-6.4	-13.1%	u	1.0
O=C1NC(=O)C(CCc2ccncc2)(CCc2ccccn2)C(=O)N1c1ccc(Br)cc1 (stereo not given)	-3.3%	-22.1%	-6.7	-0.1%	u	-2.4
SMILES	NS1 inh	Pf growth 96h	Shiga inhibitor	SARS PLpro yeast	Pf growth 48h	Cycloheximide cs
O=C(CSc1nc(=O)n(CCN2CCOCC2)c2c1CCC2)Nc1ccc(OC(F)(F)F)cc1	x	-31.9%	x	0.7%	10.4µM*	x
COc1cccc(CC(=O)NN2C(=O)NC3(CCCCC3)C2=O)c1	x	-27.0%	x	3.1%	u	x
N#C/C(=C\c1ccc([N+](=O)[O-])cc1)c1nc(C2CC2)cs1	12.0%	1.8%	15.4	-4.0%	6.7%	20.6*
Cc1nc2ncnn2c(N2CCC(C(=O)NC3CCCC3)CC2)c1Cc1ccccc1	-0.5%	44.7%	7.5	3.0%	14.7µM*	-3.2
NC(=O)CN1CCN(Cc2ccc3c(c2)OCO3)CC1	7.1%	11.7µM*	x	-5.2%	6.5%	-0.3
O=S(=O)(c1ccccc1)c1nc(-c2ccco2)oc1Nc1ccccc1	-9.0%	u	90.2*	6.3%	u	24.9*
COC(=O)c1cnc(SCc2ccc([N+](=O)[O-])cc2)n1C	-3.0%	35.8%	5.6	1.0%	14.8%	1.6
COc1ccc2c(C)cc(C)nc2n1	-1.0%	1.2%	-6.7	-0.3%	-15.6%	-2.8
COc1ccc(CCC(C)NCc2ccc(Cl)c(Cl)c2)cc1 (stereo not given)	-25.5%	6.57µM*	-12.8	-8.1%	9.3%	-3.0
Cc1cc(=O)oc2cc(OC(C)C(=O)NC3CCN(Cc4ccccc4)CC3)ccc12 (stereo not given)	-5.0%	-1.4%	0.8	-3.4%	u	22.2*
COc1ccc(CCC(C)NC2CCCCCCC2)cc1 (stereo not given)	8.9%	0.6%	-19.8	0.1%	29.9%	-2.7
Cc1cc(=O)oc2cc(OC(C)C(=O)NC3CCCC3)ccc12 (stereo not given)	-42.7%	u	1.8	-0.4%	-10.7%	-3.5
CC(C)C(NC(=O)c1ccccc1)C(=O)OCC(=O)N1CCCC1 (stereo not given)	x	u	x	0.8%	-22.0%	x
CC(C)N(C(=S)Nc1cccnc1)c1ccccc1	-6.1%	38.8%	-1.0	-0.8%	-4.9%	-3.6
O=[N+]([O-])c1ccccc1N/N=C/c1c[nH]c2ccccc12	-3.0%	371.2%	87.7*	-2.6%	123.5%	67.5*
COC1CCCN(Cc2cn(C)nc2-c2ccc(Oc3ccccc3)cc2)C1 (stereo not given)	-4.7%	u	-11.2	-0.9%	2.1%	2.3
CC(C)COP(=O)(OCC(C)C)C(Nc1ccccc1)c1ccccc1 (stereo not given)	-2.3%	u	9.2	-3.6%	u	-0.9
COc1ccc(/C=C/C(=O)OCC(=O)NCc2ccco2)c(OC)c1	x	26.6%	2.9	-0.1%	21.9%	5.8
O=C(CCC(=O)c1cccs1)OCC(=O)c1ccccc1F	x	u	x	4.5%	22.9%	x
CN1CCN(c2ccccc2NC(=O)c2ccc(N3CCCCC3)c([N+](=O)[O-])c2)CC1	4.0%	u	-16.4	1.4%	13.1µM*	-4.8
COc1ccc(/C(O)=C2/C(=O)C(=O)N(c3ccccn3)C2c2ccc(OC)c(OC)c2)cc1 (stereo not given)	1.3%	2.0%	45.4	-0.1%	14.7%	-2.3
Cc1ccc(OCC(=O)O/N=C(\N)c2cccnc2)cc1	-5.1%	129.2%	67.9*	-1.5%	74.5%	22.8*

Source: PubChem BioAssay (National Center for Advancing Translational Sciences (NCATS))
